“And” between values parts separate entries of the source, which are not always exact repeats. Equal entries are not always repeated. The whole screen tested about 5,500 compounds, of which about 2,000 (36%) were called active. Another 18% or so got no clear call; they are omitted. Cut-off read from the data, not from the text of the source: active = normalized growth mostly below about 0.91 (no sharp cut-off); inconclusive = no clear call, values can overlap the other calls; inactive = mostly above about 0.92. The list shows a part of the results.
Assay: chemical genetic growth profiling, strain panel (AID 1159580);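 note: tested at 20 µM; growth read once vehicle control cultures reached saturation at 30 °C; 1 = growth at the plate median or of vehicle wells; lower values mean less growth of the strain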
Conditions: growth OD

Measured: normalized growth

CC(C)Cn1c(=O)n(C)c(=O)c2[nH]cnc21
inactive: S. cerevisiae deletion strains, locus YJR075W, strain HOC1, stronger effect = lower value 0.999 | S. cerevisiae deletion strains, locus YKL009W, strain mrt4, stronger effect = lower value 0.969 | S. cerevisiae deletion strains, locus YKL068W, stronger effect = lower value 0.991 | S. cerevisiae deletion strains, locus YKL085W, strain MDH1 (second series), stronger effect = lower value 0.983 | S. cerevisiae deletion strains, locus YKL085W, strain MDH1, stronger effect = lower value 0.983 | S. cerevisiae deletion strains, locus YKL160W, strain elf1, stronger effect = lower value 0.986 and 0.992 | S. cerevisiae deletion strains, locus YKL190W, strain CNB1, stronger effect = lower value 1.01 | S. cerevisiae deletion strains, locus YKR001C, strain vps1, stronger effect = lower value 0.967 | S. cerevisiae deletion strains, locus YKR026C, strain gcn3, stronger effect = lower value 0.985 and 1.01 | S. cerevisiae deletion strains, locus YKR091W, strain srl3, stronger effect = lower value 0.988 and 1 | S. cerevisiae deletion strains, locus YLL001W, strain dnm1, stronger effect = lower value 0.994 and 1.01 | S. cerevisiae deletion strains, locus YLL026W, stronger effect = lower value 0.999 and 1.01 | S. cerevisiae deletion strains, locus YLL041C, strain sdh2, stronger effect = lower value 0.997 and 1 | S. cerevisiae deletion strains, locus YLR027C, strain aat2, stronger effect = lower value 1 and 1.01 | S. cerevisiae deletion strains, locus YLR039C, strain RIC1, stronger effect = lower value 0.953 | S. cerevisiae deletion strains, locus YLR058C, strain SHM2, stronger effect = lower value 0.991 | S. cerevisiae deletion strains, locus YLR102C, strain apc9, stronger effect = lower value 0.99 | S. cerevisiae deletion strains, locus YLR113W, strain HOG1, stronger effect = lower value 1.01 and 0.985 | S. cerevisiae deletion strains, locus YLR221C, strain rsa3, stronger effect = lower value 1 and 1.04 | S. cerevisiae deletion strains, locus YLR258W, strain gsy2, stronger effect = lower value 0.988 and 1.02 | S. cerevisiae deletion strains, locus YLR262C, strain YPT6 (second series), stronger effect = lower value 1.01 and 0.998 | S. cerevisiae deletion strains, locus YLR262C, strain YPT6, stronger effect = lower value 0.966 | S. cerevisiae deletion strains, locus YLR268W, strain sec22, stronger effect = lower value 0.978 | S. cerevisiae deletion strains, locus YLR320W, strain mms22, stronger effect = lower value 1 and 1.04 | S. cerevisiae deletion strains, locus YLR330W, strain CHS5, stronger effect = lower value 0.991 | S. cerevisiae deletion strains, locus YLR342W, strain FKS1 (second series), stronger effect = lower value 0.953 | S. cerevisiae deletion strains, locus YLR342W, strain FKS1, stronger effect = lower value 1 and 1.01 | S. cerevisiae deletion strains, locus YLR357W, strain rsc2, stronger effect = lower value 1.03 and 1 | S. cerevisiae deletion strains, locus YLR370C, strain arc18, stronger effect = lower value 1 and 1.03 | S. cerevisiae deletion strains, locus YLR371W, strain rom2, stronger effect = lower value 0.982 | S. cerevisiae deletion strains, locus YLR384C, strain iki3, stronger effect = lower value 0.985 and 1.01 | S. cerevisiae deletion strains, locus YLR418C, strain cdc73, stronger effect = lower value 1.02 | S. cerevisiae deletion strains, locus YML016C, strain PPZ1, stronger effect = lower value 0.988 | S. cerevisiae deletion strains, locus YML032C, strain rad52, stronger effect = lower value 0.973 | S. cerevisiae deletion strains, locus YML120C, strain ndi1, stronger effect = lower value 1.01 and 0.981 | S. cerevisiae deletion strains, locus YML124C, strain tub3, stronger effect = lower value 0.981 | S. cerevisiae deletion strains, locus YMR058W, strain fet3, stronger effect = lower value 1.01 and 1.03 | S. cerevisiae deletion strains, locus YMR078C, strain ctf18, stronger effect = lower value 0.98 | S. cerevisiae deletion strains, locus YMR125W, strain sto1, stronger effect = lower value 0.998 and 0.978 | S. cerevisiae deletion strains, locus YMR129W, stronger effect = lower value 0.994 and 1 | S. cerevisiae deletion strains, locus YMR205C, strain PFK2, stronger effect = lower value 0.991 and 0.986 | S. cerevisiae deletion strains, locus YMR223W, strain ubp8, stronger effect = lower value 0.973 | S. cerevisiae deletion strains, locus YMR231W, strain pep5, stronger effect = lower value 1 and 1.01 | S. cerevisiae deletion strains, locus YMR263W, strain SAP30, stronger effect = lower value 1.01 | S. cerevisiae deletion strains, locus YMR307W, strain GAS1, stronger effect = lower value 0.924 | S. cerevisiae deletion strains, locus YNL067W, strain RPL9B, stronger effect = lower value 0.999 | S. cerevisiae deletion strains, locus YNL071W, strain lat1, stronger effect = lower value 1.02 and 1 | S. cerevisiae deletion strains, locus YNL128W, strain TEP1, stronger effect = lower value 1.01 | S. cerevisiae deletion strains, locus YNL153C, strain GIM3, stronger effect = lower value 1.02 | S. cerevisiae deletion strains, locus YNL175C, strain NOP13, stronger effect = lower value 0.999 | S. cerevisiae deletion strains, locus YNL183C, strain NPR1, stronger effect = lower value 0.928 and 0.909 | S. cerevisiae deletion strains, locus YNL197C, strain WHI3, stronger effect = lower value 0.986 | S. cerevisiae deletion strains, locus YNL209W, strain ssb2, stronger effect = lower value 1.02 and 0.995 | S. cerevisiae deletion strains, locus YNL224C, strain SQS1, stronger effect = lower value 0.998 | S. cerevisiae deletion strains, locus YNL233W, strain BNI4, stronger effect = lower value 0.998 | S. cerevisiae deletion strains, locus YNL248C, strain rpa49, stronger effect = lower value 0.996 and 1.06 | S. cerevisiae deletion strains, locus YNL250W, strain rad50, stronger effect = lower value 0.98 | S. cerevisiae deletion strains, locus YNL271C, strain bni1, stronger effect = lower value 0.999 | S. cerevisiae deletion strains, locus YNL298W, strain CLA4, stronger effect = lower value 0.983 | S. cerevisiae deletion strains, locus YNL307C, strain MCK1, stronger effect = lower value 0.976 | S. cerevisiae deletion strains, locus YNL322C, strain KRE1 (second series), stronger effect = lower value 0.996 and 0.988 | S. cerevisiae deletion strains, locus YNL322C, strain KRE1, stronger effect = lower value 0.993 and 0.979 | S. cerevisiae deletion strains, locus YNR049C, strain mso1, stronger effect = lower value 0.992 and 1.01 | S. cerevisiae deletion strains, locus YNR052C, strain pop2, stronger effect = lower value 0.989 | S. cerevisiae deletion strains, locus YOL006C, strain TOP1, stronger effect = lower value 0.998 | S. cerevisiae deletion strains, locus YOL012C, strain htz1 2.1 | S. cerevisiae deletion strains, locus YOL147C, strain pex11, stronger effect = lower value 0.985 | S. cerevisiae deletion strains, locus YOR001W, strain rrp6, stronger effect = lower value 1.01 and 1.05 | S. cerevisiae deletion strains, locus YOR061W, strain CKA2, stronger effect = lower value 0.993 | S. cerevisiae deletion strains, locus YOR069W, strain VPS5, stronger effect = lower value 0.987 | S. cerevisiae deletion strains, locus YOR070C, strain gyp1, stronger effect = lower value 1 and 1.01 | S. cerevisiae deletion strains, locus YOR080W, strain dia2, stronger effect = lower value 1.01 | S. cerevisiae deletion strains, locus YOR083W, strain WHI5 (second series), stronger effect = lower value 0.998 | S. cerevisiae deletion strains, locus YOR083W, strain WHI5, stronger effect = lower value 0.958 and 0.992 | S. cerevisiae deletion strains, locus YOR106W, strain vam3, stronger effect = lower value 1 and 0.973 | S. cerevisiae deletion strains, locus YOR136W, strain idh2, stronger effect = lower value 0.981 | S. cerevisiae deletion strains, locus YOR144C, strain elg1, stronger effect = lower value 0.987 | S. cerevisiae deletion strains, locus YOR184W, strain ser1, stronger effect = lower value 0.96 | S. cerevisiae deletion strains, locus YOR231W, strain MKK1, stronger effect = lower value 1.01 and 0.96 | S. cerevisiae deletion strains, locus YOR265W, strain rbl2, stronger effect = lower value 1 | S. cerevisiae deletion strains, locus YOR270C, strain vph1, stronger effect = lower value 0.997 and 1.08 | S. cerevisiae deletion strains, locus YOR290C, strain snf2, stronger effect = lower value 0.994 and 0.97 | S. cerevisiae deletion strains, locus YOR316C, strain cot1, stronger effect = lower value 0.993 | S. cerevisiae deletion strains, locus YPL051W, strain arl3, stronger effect = lower value 0.997 and 1.02 | S. cerevisiae deletion strains, locus YPL055C, strain LGE1, stronger effect = lower value 1.03 | S. cerevisiae deletion strains, locus YPL078C, strain atp4, stronger effect = lower value 1 and 0.993 | S. cerevisiae deletion strains, locus YPL106C, strain sse1, stronger effect = lower value 0.998 and 1.02 | S. cerevisiae deletion strains, locus YPL240C, strain hsp82, stronger effect = lower value 1 and 1.01 | S. cerevisiae deletion strains, locus YPL241C, strain CIN2, stronger effect = lower value 0.992 | S. cerevisiae deletion strains, locus YPL256C, strain CLN2, stronger effect = lower value 0.993 and 0.947 | S. cerevisiae deletion strains, locus YPR119W, strain clb2, stronger effect = lower value 0.993 | S. cerevisiae deletion strains, locus YPR141C, strain kar3, stronger effect = lower value 0.975 | S. cerevisiae deletion strains, locus YPR163C, strain tif3, stronger effect = lower value 0.998 | S. cerevisiae deletion strains, locus YPR167C, strain met16, stronger effect = lower value 0.988 | S. cerevisiae deletion strains, strain wtn01, stronger effect = lower value 0.988 | S. cerevisiae strains, strain wild type, stronger effect = lower value 0.995
